Out of some 360,000 compounds screened, about 7,500 (2.1%) were called active. Inconclusive results (about 8%) are left out. Calls come from the whole dose curve; as a rule, active = well fitted cell-killing curve with a large enough effect; inconclusive = small, poorly fitted or top-dose-only effect, or effect the other way, or another doubt; inactive = no such curve, though single readings can be large or run the other way. Shown is part of a subset that was picked to be rich in actives. Where a call stands in place of a potency, no number is given.
Potency is the fitted concentration of half-maximal effect.

The assay can be described thus: qHTS for induction of synthetic lethality in tumor cells producing 2HG: qHTS for the HT-1080-IDH1KD cell line. The conditions noted are these: HT-1080 IDH1 knockdown viability, ATP luminescence, 48 h; series mostly up to 46.1 µM. The essentials: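 Using the IDH1-knockdown HT-1080 line run in the same batch and compound series as the NT line, viability after 48 h at 37 °C was determined by CellTiter-Glo luminescence and expressed as % activity.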
Background: Quantitative high-throughput screening tests each substance at several concentrations.
`COc1cccc(OCC(=O)NCCS(=O)(=O)N2CCN(c3ccccc3)CC2)c1`: the Potency result is “inactive”.
To `CC(=O)NC(c1cccc(F)c1)c1nc(-c2cccc(F)c2)cs1` (centres undefined) belongs “inactive”; to `COc1ccc(C(C)(O)c2nc(-c3ccc(C)c(C)c3)cs2)cc1` (centres undefined), “inactive”; to `NC(c1csc(NC(=O)Nc2cccc(C(F)(F)F)c2)n1)C1CCCCC1` (centres undefined), 14.6 µM (active).
As for `C=CCSc1nsc(NC(=O)Nc2cccc(C(C)=O)c2)n1`, the Potency is 16.4 µM (active).
To `CC(=O)NC(c1ccccc1)c1nc(-c2ccccc2C)cs1` (centres undefined) belongs “inactive”.
Consider `CN(c1ccccc1)S(=O)(=O)c1ccc(C(=O)NCc2cccnc2)cc1`, for which the Potency entry was “inactive”.
`CCCCC(O)C1=C[N+](=O)CC=C1` (centres undefined): the Potency entry was “inactive”.
Under `COCc1[nH]nc2c1C(C1C=CCCC1)C(C#N)=C(N)O2` (centres undefined) stands 11.2 µM (active); under `COc1ccc(CCNC(=O)Cc2ccc(C)cc2)cc1OC`, “inactive”; under `Cc1cc(S(=O)(=O)Nc2ccc(C(=O)NCC(c3ccco3)N3CCCC3)cc2)ccc1F` (centres undefined), “inactive”.
As for `CC1(C(=O)NS(=O)(=O)c2ccccc2)CCN1C(=O)C1CCCCC1` (centres undefined), the Potency entry was “inactive”.
With `O=C(C(=O)N1CCC(c2ccccc2)CC1)c1ccccc1`, the Potency result was “inactive”.
Take `CN(c1ccccc1)S(=O)(=O)c1ccc(Cl)c(C(=O)OCC(=O)NCc2ccco2)c1`: the Potency result is “inactive”.
To `CCCC(=O)Nc1ccc2c(c1)nc1n2CCSC1` belongs “inactive”; to `COc1ccc2nc(/N=C(\N)NC(=O)Nc3ccccc3)nc(C)c2c1`, “inactive”.
Consider `CCN1C(=O)[C@H]2[C@@H](c3ccc(C(F)(F)F)cc3)N[C@]3(CCCN(Cc4ccc(Br)cc4)C3=O)[C@H]2C1=O`, for which the Potency entry is “inactive”.
To `O=C1CCC(=O)N1CCC(=O)N(C(=O)NC1CCCCC1)C1CCCCC1` belongs “inactive”; to `O=S1(=O)CC(N2CCN(Cc3ccccc3F)CC2)CN1Cc1cn(Cc2ccccc2)nn1` (centres undefined), “inactive”.
`Cc1nc(N=C(N)N)nc2c(C)cccc12`: the Potency is 32.6 µM (active).
To `COc1ccc(Cl)cc1NC(=O)CN(C)C(=O)c1cn(-c2ccccc2)nc1-c1cccs1` belongs “inactive”.
Under `Cc1ccc(S(=O)(=O)Nc2nc(N)n(-c3ccccc3)n2)cc1` stands “inactive”.
Under `COCCCNC(=O)c1cccc2c(-c3ccc(O)c(OC)c3)coc12` stands “inactive”.
For `Cc1cc(C)nc(S/C=C/C(=O)c2ccccc2)n1`, the Potency was 3.66 µM (active).
Under `O=S1(=O)CC(N2CCN(c3ccccn3)CC2)CN1Cc1ccc(F)cc1` (centres undefined) stands “inactive”; under `Cc1ccc(-c2csc(-c3c[nH]c4ccccc34)n2)cc1`, “inactive”.
To `CC(C)CC[n+]1ccn(C2=C([O-])c3ccccc3C(=O)/C2=N\S(=O)(=O)c2ccccc2)c1` belongs 11.2 µM (active).
Consider `Cc1ccn(CC(=O)NC2CCCN(Cc3ccccc3F)C2)n1` (centres undefined), for which the Potency result is “inactive”.
For `COc1ccc(-n2nnnc2-c2nc3ccccc3s2)cc1`, the Potency result was “inactive”.
For the compound `O=C(O)c1ccccc1Cc1ccc(F)c2ccccc12`, the Potency entry is “inactive”.
Regarding `OCCC#Cc1ccc(N2C(c3ccsc3)=Cc3ccc(F)cc3C2c2c[nH]c3ccccc23)cc1` (centres undefined), the Potency was 25.9 µM (active).
Regarding `CN1CCN(c2ccc3c(c2)OC[C@H](Cc2ccccc2)NS3(=O)=O)CC1`, the Potency result was “inactive”.
Regarding `COc1ccc(S(=O)(=O)N2CCC(C(=O)NCCC(=O)NCCc3cccc(F)c3)CC2)cc1`, the Potency result is “inactive”.
To `Nc1nc2c(ncn2[C@@H]2O[C@H](CNS(=O)(=O)N3CCc4ccccc4C3)[C@@H](O)[C@H]2O)c(=O)[nH]1` belongs “inactive”; to `CC(=O)NC(Cc1c[nH]c2ccccc12)C(=O)O` (centres undefined), “inactive”; to `COc1cccc(NC(=O)c2nn(C34CC5CC(CC(C5)C3)C4)cc2[N+](=O)[O-])c1`, “inactive”.
For `Cc1[nH]c2ccccc2c1C(=O)C(=O)NCc1nnnn1-c1cccc(F)c1`, the Potency entry is “inactive”.
Under `CCOc1ccc(S(=O)(=O)NCCC(=O)NNC(=O)c2ccc(F)cc2)cc1` stands “inactive”; under `COc1ccccc1NC1=NC(c2ccc(Cl)cc2)N=C(N)N1` (centres undefined), 5.62 µM (active).
Regarding `O=C(NC1CCCC1)C1c2ccccc2OCC(=O)N1Cc1ccccc1` (centres undefined), the Potency result was “inactive”.
To `CCOc1ccc(C(CC(=O)O)NC(=O)Cc2ccccc2)cc1OC` (centres undefined) belongs “inactive”.
`CSCCC(C(=O)NC(C)(C)C)n1c(-c2ccccc2)nc2ccccc21` (centres undefined): the Potency entry was “inactive”.
For the compound `CCn1c(SCc2ccccc2)nc2cc(OC)c(OC)cc2c1=O`, the Potency result was “inactive”.
Regarding `O=C(NCc1ccc(F)cc1)c1cc(C2CCCCN2C(=O)c2ccccn2)on1` (centres undefined), the Potency entry was “inactive”.
As to `CN1OC[C@@H]2CN(S(=O)(=O)c3cccc4ccccc34)[C@H](c3ccc(N4CCCCC4)cc3)C[C@@H]21`, the Potency result was “inactive”.
Under `CN(C)CCCn1c(=O)n(Cc2ccccc2)c(=O)c2c3c(sc21)CCCCC3` stands 25.9 µM (active); under `O=C(NCc1cccc(C(F)(F)F)c1)c1ccc2sc(COCCO)nc2c1`, “inactive”; under `Cc1ccc(S(=O)(=O)/N=C2\C=C(NS(=O)(=O)c3ccc(C)cc3)C(=O)c3ccccc32)cc1`, “inactive”.
To `CNC(=O)C[C@H]1C(=O)N(Cc2ccccc2)C[C@@H]1CSC` belongs “inactive”.
Under `O=C(NC(Cc1c[nH]c2ccccc12)C(=O)N/N=C/c1ccc(Br)cc1)c1cccs1` (centres undefined) stands 32.6 µM (active).
`COC(=O)c1ccc2c(c1)S(=O)(=O)NC2C` (centres undefined): the Potency entry is “inactive”.
For the compound `CC1(Cc2ccccc2C#N)C(=O)Nc2ccc(-c3ccc4[nH]ccc4c3)cc21` (centres undefined), the Potency was 1.64 µM (active).
Turning to `COc1ccc(-n2cc(CNC3CCOCC3)c(-c3cccc(F)c3)n2)cc1`, the Potency was 18.4 µM (active).
To `Cc1ccc(CNC(=O)CCNC(=O)Cn2ccc3ccccc3c2=O)cc1` belongs “inactive”; to `CC(C)C[C@H]1CN([C@@H](Cc2ccccc2)CN2CCC[C@@H]2CN2C(=O)C(=O)NC[C@@H]2Cc2ccc(O)cc2)C(=O)C(=O)N1CCc1ccccc1`, “inactive”; to `COc1ccc(C(O)c2nc(-c3ccc(OC)nc3)cs2)cc1` (centres undefined), “inactive”.
Under `CCN1CCN(CC(=O)Nc2sc3c(c2C#N)CCC3)CC1` stands “inactive”; under `O=C(O)C(=Cc1ccc([N+](=O)[O-])cc1)CCc1ccccc1`, “inactive”.
To `CCC(c1nc2ccccc2[nH]1)n1c(=O)c(-c2cccs2)nc2ccccc21` (centres undefined) belongs “inactive”.

The values above are taken from PubChem BioAssay AID686971 (National Center for Advancing Translational Sciences (NCATS), 2013).
